From PubChem BioAssay
FECH block: inhibitors of human ferrochelatase, primary screen, biochemical, purified FECH, Ni-mesoporphyrin absorbance; Ferrochelatase, mitochondrial (Homo sapiens), P22830; Ni-mesoporphyrin absorbance 550 nm; calls only at 10 µM (by protocol); 20,000 tested, 3.3% active; AID 1671448, 2021;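 active = enzyme reaction rate more than 3 SD below the solvent-only control wells on the same plate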;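 note: lower slope than DMSO wells means FECH inhibition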
Target sequence (P22830 whole entry, looked up): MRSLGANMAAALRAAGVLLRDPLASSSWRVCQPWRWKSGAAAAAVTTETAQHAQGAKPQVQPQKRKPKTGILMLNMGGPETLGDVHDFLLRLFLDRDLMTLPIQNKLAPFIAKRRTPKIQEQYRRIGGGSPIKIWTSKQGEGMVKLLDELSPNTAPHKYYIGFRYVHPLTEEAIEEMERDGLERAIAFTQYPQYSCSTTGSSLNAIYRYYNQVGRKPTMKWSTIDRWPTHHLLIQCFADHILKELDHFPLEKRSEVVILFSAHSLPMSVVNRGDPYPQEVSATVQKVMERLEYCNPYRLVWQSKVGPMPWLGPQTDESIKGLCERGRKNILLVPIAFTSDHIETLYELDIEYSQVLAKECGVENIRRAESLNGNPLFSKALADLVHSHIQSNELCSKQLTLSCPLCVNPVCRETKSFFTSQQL
Numbers without * were called inactive; i = inactive; + = active, no number. The sample as a whole holds a higher share of hits than the screen did.

SMILES	FECH block
O=C(c1csc(S(=O)(=O)NCC2CCCO2)c1)N1CCCC1 (centres undefined)	i
CCc1nc(OCC(=O)NCc2ccc(Cl)cc2)c2c(C)c(C)oc2n1	i
COc1ccc(OC)c(S(=O)(=O)NCCn2c(-c3ccccc3)nc3cccnc32)c1	i
CCN1C(SCC(=O)Nc2c(C)cccc2C)=NS(=O)(=O)c2ccccc21	+
O=C1CCC(=O)N1c1nc2n(n1)C(c1ccc(Cl)cc1)C=C(c1ccccc1)N2 (centres undefined)	i
COC(=O)c1cc2ccsc2n1CC(=O)N(C)c1cccc(C)c1	i
Cc1ccccc1-c1nc2nc(CNc3ccccc3)cc(=O)n2[nH]1	+
CC(C)OCCCNC(=O)CN1c2ccc(Br)cc2-c2ccccc2S1(=O)=O	+
COc1ccc(CCNC(=O)CN2c3ccc(C(C)C)cc3-c3ccccc3S2(=O)=O)cc1	i
CNC(=O)CC(C)N(C)C(=O)c1sc(C)nc1-c1ccccc1 (centres undefined)	i
Cn1nnnc1SCCNC(=O)CN1CCCCCC1	i
Cc1ccc(-c2cc(N3CCN(S(=O)(=O)c4c(C)noc4C)CC3)ncn2)cc1	i
CCc1cc(Sc2ccc(NC(=O)Nc3ccc(Br)c(C)c3)cc2)n2ncnc2n1	i
CCc1c(C)nc2ncnn2c1Sc1ccc(NC(=O)Nc2cc(C)cc(C)c2)cc1	i
Cn1nc(C(=O)NCc2ccccc2)c2c1CCN(C(=O)c1ccccc1)C2	i
CCN1CCN(Cc2cc(=O)n3[nH]c(-c4ccccc4C)nc3n2)CC1	i
Cc1cccc(NS(=O)(=O)c2ccc(N)c(S(N)(=O)=O)c2)c1	i
Cc1cc(C)n2nc(CN(C(=O)c3ccccc3)c3cccc(Cl)c3)nc2n1	+
CCCc1c(C)nc2ncnn2c1Sc1ccc(NS(=O)(=O)c2cccc(Cl)c2)cc1	i
CC(C)CC(=O)Nc1nc2n(n1)C(c1ccc(F)cc1)C=C(c1ccc(Cl)cc1)N2 (centres undefined)	i
CN(C)c1ncc(-c2nccn2CCn2ccnc2)cn1	i
CCOC(=O)C1CCCN(S(=O)(=O)c2cc(N3C(=O)CCS3(=O)=O)ccc2OC)C1 (centres undefined)	i
NS(=O)(=O)c1ccc(CCNC(=O)C2CCN(c3cnccn3)CC2)cc1	i
COc1ccc(CNC(=O)CN2CCCN(Cc3cccc(Cl)c3)S2(=O)=O)cc1	i
CC1CCN(C(=O)COc2ccc(-c3nccn3C(C)C)cc2)CC1	i
SMILES	FECH block
Clc1cccc(Nc2nc(N3CCOCC3)nc3c2cnn3-c2ccccc2)c1	i
Cc1c(NC(=O)c2ncccc2O)cccc1C(=O)NC(C)(C)C	i
O=c1cc(CNc2ccccc2F)nc2nc(NCc3ccc(F)cc3)[nH]n12	i
Cn1cc(CN(Cc2cc3cc4c(cc3[nH]c2=O)OCO4)C2CC2)cn1	i
COc1ccc(-c2cc(C(=O)Nc3ccc(S(N)(=O)=O)cc3)no2)cc1	+
O=S(=O)(c1ccccc1)N1CCC(n2c(C(F)(F)F)nc3cccnc32)CC1	i
CCS(=O)(=O)N1CCC(n2c(COC)nc3cccnc32)CC1	i
CCN1C(SCC(=O)Nc2c(C)cc(C)cc2C)=NS(=O)(=O)c2ccccc21	+
COc1cc(NC(=O)CN2CCCN(Cc3ccc(C)cc3)S2(=O)=O)cc(OC)c1	i
O=C(NCCc1csc(-c2cccnc2)n1)C1CNCCO1 (centres undefined)	i
CCC1(C2CCN(C(=O)CCN3CCCCCC3=O)CC2)NC(=O)NC1=O (centres undefined)	i
Cc1ccc(NC(=O)CSc2cc(Oc3cc(C)cc(C)c3)ncn2)cc1	+
Cc1cccc(CNC(=O)CN2C(=O)CN(C)C(=O)c3ccccc32)c1	i
COCCNC(=O)c1ccc(CN2C(=O)CCn3nc(-c4ccc(OC)cc4)cc32)cc1	i
CCC(=O)Nc1ccccc1-c1nnc(SCC(=O)Nc2ccccc2Cl)[nH]c1=O	i
O=C(Nc1nc2n(n1)C(c1ccc(Cl)cc1)C=C(c1ccccc1)N2)c1cccnc1 (centres undefined)	+
CCCc1cc(=O)n2[nH]c(CNc3cccc(Cl)c3C)nc2n1	+
Cc1cc(C)cc(NC(=O)NCCn2c(-c3ccncc3)nc3cccnc32)c1	i
CC(=O)Nc1ccccc1SCC(=O)N1CCn2cccc2C1C (centres undefined)	+
CNCC(=O)NC(C)Cc1ncccc1C (centres undefined)	i
COc1cccc(-c2cc(N3CCN(S(=O)(=O)c4cc(OC)ccc4OC)CC3)ncn2)c1	+
CCC(=O)Nc1nc2n(n1)C(c1c(F)cccc1Cl)C=C(c1ccc(Cl)cc1)N2 (centres undefined)	i
CCc1cnc(C)nc1N1CCN(Cc2ccn(C(C)C)c2)CC1	i
Cc1ccc(S(=O)(=O)NCCn2c(-c3ccc(F)cc3)nc3cccnc32)cc1C	i
CC(=O)Nc1ccc(Cl)c(C(=O)NC(C)C(=O)Nc2ccc(F)cc2C)c1 (centres undefined)	i
CCCC(=O)Nc1cccc(OCc2cc(=O)n3cc(Cl)ccc3n2)c1	i
CCn1c(=O)n(Cc2cccc(OC)c2)c(=O)c2cnc(-c3ccc(Cl)cc3)nc21	i
Cc1nc2nc(C)c(NC(=O)Nc3cc(Cl)ccc3C)c(=O)n2[nH]1	i
